PubChem BioAssay (NCATS)
Records with an inconclusive call do not appear. Active and inactive are the calls of the source. Unless noted, the call rests on the fitted dose curve; in most records, active means well fitted curve in the direction sought with a large enough effect; inconclusive means small, poorly fitted or top-dose-only effect, or another doubt; inactive means no such curve, though single readings can be large; an effect the other way counts as inactive or inconclusive.

How the values were obtained:
[1] = Cell Viability - BJ (AID 421; calls by dose curve;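 further: potency means the concentration at half of the fitted maximal effect; cells exposed to compound for 40 hours at 37 °C before readout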); settings: BJ fibroblast viability, qHTS
Summary of the method: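 Cytotoxicity in human BJ foreskin fibroblasts is scored as loss of cellular ATP after a 40-hour exposure, measured by luciferase luminescence. Controls are DMSO and 100 uM tamoxifen.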

[2] = Cell Viability - Jurkat (AID 426;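 active means dose-dependent loss of cell ATP signal giving a full or clear fitted curve, ranked by lower potency value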;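 further: potency means the concentration at half of the fitted maximal effect; cells exposed to compound for 40 hours at 37 °C before ATP read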); settings: qHTS
Summary of the method: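 Cytotoxicity taken as drop in cellular ATP (CellTiter-Glo luminescence, 20 min room temperature) after 40 hr, 37C treatment of 5000 Jurkat Clone E6-1 cells per well; concentration-response fitted with Hill equation for AC50.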

[3] = Cell Viability - Hek293 (AID 427;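 active means compounds whose dose-response curve shows a full or clear partial loss of cell viability, called from curve shape rather than a numeric limit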;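 further: potency means the concentration at half of the fitted maximal effect; cells exposed to compound for 40 hours at 37 °C before reading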); settings: qHTS
Summary of the method: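 qHTS, human embryonic kidney (adenovirus-transformed) cells; 40 hr cpd, 37 °C; CellTiter-Glo ATP luminescence. Norm: DMSO = 0, 100 uM tamoxifen = 100% inhibition. Hill-fit AC50.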

[4] = Cell Viability - HepG2 (AID 433; calls by dose curve;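 further: potency means the concentration at half of the fitted maximal effect; cells exposed to compound for 40 hours; potency for ATP loss meaning cytotoxicity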); settings: qHTS
Summary of the method: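 Read-out is luciferase-based quantitation of cellular ATP as a measure of viable HepG2 cells after 40 h treatment at 37 °C. Signal decrease is scaled between DMSO-only and 100 uM tamoxifen controls, with AC50 fitted by the Hill equation.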

[5] = Cell Viability - MRC5 (AID 434; calls by dose curve;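 further: potency means the concentration at half of the fitted maximal effect; cells exposed to compound for 40 hours at 37 °C; potency reflects cytotoxicity seen as loss of intracellular ATP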); settings: MRC5 lung fibroblast viability, qHTS
Summary of the method: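 AC50 values come from Hill-equation fits of intracellular ATP loss, measured by CellTiter-Glo luminescence. Normal lung fibroblasts (MRC5) had 40 hr compound treatment at 37 C, normalized between DMSO and 100 uM tamoxifen.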

[6] = Cell Viability - N2a (AID 540); settings: N2a mouse neuroblastoma cell viability; at 92.2 µM (top of the series);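 further: plate controls were DMSO alone for no effect and tamoxifen control for full effect; nearly all actives have a fitted effect of over 45% in size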
Summary of the method: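 CellTiter-Glo ATP luminescence, read 20 min after reagent at room temperature, reported viability following 40 h compound treatment at 37 °C. N2a mouse neuroblastoma cells seeded 1500/well; Hill equation gave AC50.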

[7] = Cell Viability - NIH 3T3 (AID 541); settings: NIH 3T3 cell viability, qHTS; at 92.2 µM (top of the series);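 further: cells exposed to compound for 40 hours; plate controls were DMSO alone for no effect and tamoxifen positive control for full effect; nearly all actives have a fitted effect of over 25% in size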
Summary of the method: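 Intracellular ATP (CellTiter-Glo luminescence, 20 min at room temperature) measured after 40 hr compound exposure at 37 °C of 1000 NIH 3T3 mouse fibroblasts/well in complete medium; AC50 derived by Hill-equation modelling of qHTS concentration-response curves.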

[8] = Cell Viability - H-4-II-E (AID 543);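 further: cells exposed to compound for 40 hours; on the % scale 0 is the no-effect control and ±100 the full control effect; nearly all actives have a fitted effect of over 35% in size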
Summary of the method: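 CellTiter-Glo luminescence (intracellular ATP) measured after 40 h compound exposure at 37 °C in H-4-II-E rat hepatoma cells seeded at 1500/well. Values are AC50s fitted with the standard Hill equation.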

[9] = Cell Viability - SH-SY5Y (AID 544);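 further: cells exposed to compound for 40 hours; 0% = DMSO alone and -100% = 100 µM tamoxifen; nearly all actives have a fitted effect of over 55% in size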
Summary of the method: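 Cytotoxicity measured via ATP-dependent luciferase luminescence (CellTiter-Glo) following 40 h, 37 °C exposure of 1500 SH-SY5Y cells per well. Concentration-response data were fitted with the standard Hill equation to give AC50.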

[10] = Cell Viability - Renal Proximal Tubule (AID 545);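 further: cells exposed to compound for 40 hours; 0% = DMSO only and -100% = 100 µM tamoxifen; nearly all actives have a fitted effect of over 40% in size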
Summary of the method: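 Luminescent ATP signal (CellTiter-Glo) served as the viability read-out after 40 hr compound exposure of freshly isolated rat proximal tubule cells at 37 °C. Concentration-dependent ATP loss was fitted with the Hill equation to give AC50.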

[11] = Cell Viability - Mesenchymal (AID 546);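 further: cells exposed to compound for 40 hours before reading; 0% = DMSO only and -100% = 100 µM tamoxifen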
Summary of the method: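 CellTiter-Glo luminescence (intracellular ATP, 20 min room temperature) after 40 hr compound exposure at 37 °C of 1000 glomerulus-derived human kidney mesenchymal cells/well; AC50 values obtained by fitting qHTS concentration-response data to the Hill equation.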

[12] = Cellular Toxicity (caspase-3) HepG2 (AID 654);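 further: cells exposed to compound for 16 hours before reading; 0% = DMSO alone and 100% = caspase signal from 100 µM tamoxifen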
Summary of the method: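 Caspase 3/7 activation is measured as a luminescence increase (aminoluciferin substrate) after 16 h compound exposure of human hepatocarcinoma HepG2 cells. AC50 values are Hill fits, scaled between DMSO baseline and 100 uM tamoxifen stimulation.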

[13] = Cellular Toxicity (caspase-3) Jurkat (AID 655);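 further: cells exposed to compound for 16 h at 37 °C before reading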
Summary of the method: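 5000 Jurkat cells/well; compound 16 hr, 37 °C; Caspase-Glo 3/7 added, 20 min RT; luminescence read. Norm: DMSO = 0%, tamoxifen 100 uM = 100%. AC50, Hill model.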

[14] = Cellular Toxicity (caspase-3) HUV-EC-C (AID 656);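 further: 0% = DMSO basal and 100% = 100 µM tamoxifen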
Summary of the method: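 qHTS; HUV-EC-C, 1000 cells/well; 5 hr settle, 16 hr cmpd, 37°C; Caspase-Glo 3/7, 20 min RT; luminescence. Norm: DMSO = 0%, tamoxifen 100 uM = 100%. Hill-fit AC50.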

[15] = Cellular Toxicity (caspase-3) SHSY5Y (AID 657);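 further: cells exposed to compound for 16 hours at 37 °C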
Summary of the method: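 qHTS, SH-SY5Y, 1500 cells/well, 5 h pre-incubation 37 °C; compound 16 h 37 °C; Caspase-Glo 3/7 1 h RT; luminescence. Norm.: DMSO = 0, 10 uM staurosporine = 100%. Hill fit → AC50.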

[16] = Cellular Toxicity (caspase-3) BJ (AID 658);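 further: cells exposed to compound for 16 hours; 0% = DMSO basal and 100% = 10 µM staurosporine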
Summary of the method: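 Caspase-Glo 3/7 luminescence, read 1 hr after reagent at room temperature, in normal BJ fibroblasts exposed 16 hours at 37 °C. AC50 values from Hill-equation concentration-response, scaled between DMSO basal and 10 uM staurosporine as 100%.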

[17] = Cellular Toxicity (caspase-3) MRC-5 (AID 659);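 further: 0% = DMSO basal and 100% = 10 µM staurosporine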
Summary of the method: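 Luminescent Caspase-Glo 3/7 read-out (1 h, room temperature) after a 16 h, 37 °C compound exposure of MRC-5 lung fibroblasts at 1500 cells/well. Concentration-response AC50 from Hill equation; 0% DMSO, 100% 10 uM staurosporine.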

[18] = Cellular Toxicity (caspase-3) Mesangial (AID 660);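 further: combined caspase 3 and 7 activity read by Caspase-Glo luminescence; cells exposed to compound for 16 h before the caspase read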
Summary of the method: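 Caspase 3/7 activation measured by Caspase-Glo 3/7 luminescence (20 min, room temperature) following 16 h exposure of mesangial cells (1000/well); AC50 from Hill-equation fit, normalized to DMSO and 100 uM tamoxifen.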

[19] = Cellular Toxicity (caspase-3) SK-N-SH (AID 661);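 further: cells exposed to compound for 16 hours; 0% = DMSO basal and 100% = 10 µM staurosporine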
Summary of the method: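 Caspase 3/7 activation was read by luminogenic substrate cleavage after 16 hour treatment of SK-N-SH cells. Signal was scaled between DMSO and 10 uM staurosporine, and concentration-response data were fitted with the Hill equation for AC50.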

[20] = Cellular Toxicity (caspase-3) H-4-II-E (AID 663);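 further: cells exposed to compound for 16 hr before readout; 0% = DMSO basal and 100% = 100 µM tamoxifen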
Summary of the method: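 Caspase 3/7 activation measured by luminescent aminoluciferin substrate cleavage after 16 hr compound treatment of H-4-II-E cells in complete medium. Increase normalized between DMSO (basal) and 100 uM tamoxifen (100%); Hill-equation AC50 from concentration-response.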

[21] = Cellular Toxicity (caspase-3) Hek293 (AID 664);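 further: cells exposed to compound for 16 h at 37 °C before readout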
Summary of the method: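 Concentration-response qHTS: caspase 3/7 activation measured by luminescent aminoluciferin substrate cleavage after 16 h compound exposure of Hek 293 cells. AC50 from Hill equation, with DMSO as basal and 100 uM tamoxifen as 100%.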

[22] = Cellular Toxicity (caspase-3) N2a (AID 665);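 further: compound exposure lasted 16 h at 37 °C before readout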
Summary of the method: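 Caspase-3/7 activation measured as luminescence from Caspase-Glo reagent (1 h, room temperature) after 16 h compound exposure of mouse N2a cells. AC50 values from Hill-equation concentration-response, scaled between DMSO and 10 uM staurosporine.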

[23] = Cellular Toxicity (caspase-3) NIH 3T3 (AID 666);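 further: 0% = DMSO basal and 100% = 100 µM tamoxifen stimulation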
Summary of the method: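 Caspase-Glo 3/7 luminescence reported caspase activation in 1000 NIH 3T3 cells/well after 16 h compound exposure at 37 C. DMSO set basal and 100 uM tamoxifen set 100% stimulation; concentration-response modeled with the Hill equation for AC50.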

[24] = Cellular Toxicity (caspase-3) Renal Proximal Tubule (AID 667);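 further: cells exposed to compound for 16 hours at 37 °C before detection; 0% = DMSO basal and 100% = 10 µM staurosporine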
Summary of the method: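 AC50 derived by standard Hill fit of concentration-response data, normalized between DMSO basal and 10 uM staurosporine as 100% stimulation. Cells: primary rat kidney proximal tubule, 16 h treatment at 37 °C.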

[25] = biological target: Cytochrome P450 3A4 (Homo sapiens) (UniProt P08684); test: qHTS Assay for Inhibitors and Substrates of Cytochrome P450 3A4 (AID 884); further: on the % scale 0 is the no-effect control and ±100 the full control effect; nearly all actives have a fitted effect of over 50% in size
Summary of the method: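 Luminescent readout of luciferin produced by CYP3A4 (20 nM) dealkylation of Luciferin-PPXE, 25 uM (its KM). NADPH-driven reaction ran 60 min at RT after 10 min compound preincubation; data scaled to 57 uM ketoconazole as 100% inhibition.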

[26] = Cell Viability - LYMP2-001 (AID 921);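 further: 0% = DMSO only and full inhibition = tetraoctylammonium bromide control wells; nearly all actives have a fitted effect of over 70% in size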
Summary of the method: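 Steps: seed 2500 lymphoblastoid cells/well; 5 hr, 37 C; add compound; 24 hr, 37 C; CellTiter-Glo reagent, 30 min room temperature; read luminescence. Concentration-response modeled by Hill equation for AC50.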

[27] = MultiTox-Fluor Cytotoxicity Assay - LYMP1-001 - Dead Cells (AID 946);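 further: 0% = DMSO and 100% = tetraoctylammonium bromide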
Summary of the method: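 Seed 2500 LYMP1-001 cells/well, incubate 5 hr at 37 C; add compound, 16 hr at 37 C; add MultiTox-Fluor reagent, 60 min RT; read dead-cell fluorescence Ex/Em=485/520. Normalize to DMSO and 15 uM tetraoctylammonium bromide.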

[28] = MultiTox-Fluor Cytotoxicity Assay - LYMP1-001 - Live Cells (AID 947);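 further: 0% = DMSO only and full inhibition = tetraoctylammonium bromide control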
[29] = Cell Viability - LYMP1-002 - Assay at 16 hr (AID 948);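 further: 0% = DMSO alone and full effect = 92 µM tetraoctylammonium bromide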
Summary of the method: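 Seed 2500 LYMP1-002 cells per well in complete medium and hold 5 hr at 37 C. Add compound across a concentration series and incubate 16 hr at 37 C. Add CellTiter-Glo, wait 30 min at room temperature, read luminescence.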

[30] = MultiTox-Fluor Cytotoxicity Assay - LYMP1-002 - Live Cells (AID 955);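 further: cells exposed to compound for 16 hours; on the % scale 0 is the no-effect control and ±100 the full control effect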
Summary of the method: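 After 16 h compound exposure at 37 C, live LYMP1-002 lymphoblastoid cells (2500/well) were quantified by cleavage of cell-permeant GF-AFC substrate, read at 405/510 nm after 60 min. Concentration-response fitted with Hill equation for AC50.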

[31] = MultiTox-Fluor Cytotoxicity Assay - LYMP1-002 - Dead Cells (AID 960);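 further: 0% = DMSO and 100% = tetraoctylammonium bromide; nearly all actives have a fitted effect of over 60% in size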
Summary of the method: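 Dead-cell fluorescence (Ex/Em 485/520) after 16 h compound exposure at 37 C of LYMP1-002 lymphoblastoid cells in complete medium; AC50 by Hill equation, with data scaled between DMSO and 15 uM tetraoctylammonium bromide.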

[32] = MultiTox-Fluor Cytotoxicity Assay - LYMP1-003 - Live Cells (AID 962);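 further: cells exposed to compound for 16 hours at 37 °C; 0% = DMSO only and full loss = 92 µM tetraoctylammonium bromide; cytotoxic hits lower the live-cell protease signal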
Summary of the method: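 Live-cell protease activity (GF-AFC substrate, 405/510 nm, 60 min at room temperature) after 16 h, 37 C compound exposure of human lymphoblastoid LYMP1-003 cells; concentration-response fitted to the Hill equation for AC50.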

[33] = Cell Viability - LYMP1-003 - Assay at 24 hr (AID 963);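 further: plate controls were DMSO only for no effect and tetraoctylammonium bromide positive control for full effect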
Summary of the method: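 Concentration-response qHTS: ATP loss measured by CellTiter-Glo luminescence after 24 h compound exposure at 37 C. Cells were LYMP1-003 human lymphoblastoid, 2500 per well. AC50 derived via standard Hill equation modeling.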

[34] = Cell Viability - LYMP1-003 - Assay at 40 hr (AID 964); further: on the % scale 0 is the no-effect control and ±100 the full control effect; nearly all actives have a fitted effect of over 60% in size
Summary of the method: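 Viability is taken as cellular ATP, read by CellTiter-Glo luminescence after 40 h of compound exposure at 37 C. Cells: human lymphoblastoid line LYMP1-003 at 2500/well; AC50 values derived by Hill-equation fitting of concentration-response data.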

[35] = Cell Viability - LYMP2-003 (AID 965)
Summary of the method: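 Seed 2500 lymphoblastoid cells/well; incubate 5 hr, 37 C; add compounds; incubate 24 hr, 37 C; add CellTiter-Glo, 30 min RT; read luminescence. AC50 from Hill fit.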

[36] = Cell Viability - LYMP2-004 (AID 966)
Summary of the method: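 AC50 values come from Hill modelling of concentration-dependent loss of intracellular ATP, measured by CellTiter-Glo luminescence. Human LYMP2-004 lymphoblastoid cells (2500/well) were exposed to compound for 24 h at 37 C.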

[37] = Cell Viability - LYMP2-005 (AID 967)
Summary of the method: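 Acute cytotoxicity is scored as a concentration-dependent drop in intracellular ATP in human lymphoblastoid LYMP2-005 cells after 24 h compound treatment. ATP is quantified by luciferase luminescence, and AC50 is derived by Hill-equation modelling.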

[38] = Cell Viability - LYMP2-009 (AID 968)
[39] = Cell Viability - LYMP2-011 (AID 969)
Summary of the method: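 Cytotoxicity qHTS with ATP content as read-out: lymphoblastoid cells (2500/well) exposed to compound for 24 h at 37 C, then luciferase luminescence measured. Concentration-response data fitted with the standard Hill equation to give AC50.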

[40] = Cell Viability - LYMP2-013 (AID 970)
Summary of the method: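 qHTS cytotoxicity: ATP-dependent luminescence (CellTiter-Glo, 30 min room temperature) read after 24 h compound exposure at 37 C of 2500 LYMP2-013 lymphoblastoid cells per well. Concentration-response fitted with Hill equation to give AC50.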

Cytochrome P450 3A4 (Homo sapiens), sequence (P08684 whole entry, looked up): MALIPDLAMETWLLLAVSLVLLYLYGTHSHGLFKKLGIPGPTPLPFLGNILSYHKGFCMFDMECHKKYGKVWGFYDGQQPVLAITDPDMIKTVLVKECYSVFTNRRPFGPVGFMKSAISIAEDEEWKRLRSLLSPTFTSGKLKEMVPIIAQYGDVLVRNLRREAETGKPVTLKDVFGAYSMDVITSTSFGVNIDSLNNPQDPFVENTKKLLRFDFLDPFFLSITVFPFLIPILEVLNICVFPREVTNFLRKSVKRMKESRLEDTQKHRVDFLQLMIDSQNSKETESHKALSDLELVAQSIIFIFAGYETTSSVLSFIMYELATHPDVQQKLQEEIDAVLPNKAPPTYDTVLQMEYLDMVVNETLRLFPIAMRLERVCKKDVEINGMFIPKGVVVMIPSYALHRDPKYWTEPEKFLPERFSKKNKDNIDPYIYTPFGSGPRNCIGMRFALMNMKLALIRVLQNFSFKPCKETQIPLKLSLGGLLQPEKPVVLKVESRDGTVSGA

c1ccc2c(c1)-c1cccc3cccc-2c13
inactive: Potency [1] > 92 µM | Potency [2] > 92 µM | Potency [3] > 92 µM | Potency [4] > 92 µM | Potency [5] > 92 µM | activity change, negative = cytotoxicity [6] -25.7% | activity change, negative = cytotoxicity [7] -24% | outcome [8] | outcome [9] | outcome [10] | outcome [11] | outcome [12] | outcome [13] | outcome [14] | outcome [15] | outcome [16] | outcome [17] | outcome [18] | outcome [19] | outcome [20] | outcome [21] | outcome [22] | outcome [23] | outcome [24] | Potency [25] | outcome [26] | Potency [27] | outcome [28] | outcome [29] | outcome [30] | Potency [31] | outcome [32] | outcome [33] | Potency [34] | outcome [35] | outcome [36] | outcome [37] | outcome [38] | outcome [39] | outcome [40]
